Assay outcomes: PubChem BioAssay, National Center for Advancing Translational Sciences (NCATS)
G9a inh – qHTS Assay for Inhibitors of Histone Lysine Methyltransferase G9a | Potency, µM (highest dose often 102 µM), inactives show at the highest dose activity, negative = inhibition, most hits filed as inhibitors | hit rate 8.8% among 350,000 | G9a H3K9 monomethylation, AlphaScreen, 2 h; also: potency is read from the fitted curve at half-maximal effect; % is scaled to controls: 0 for no effect and ±100 for the full control effect; nearly all actives have a fitted effect of over 75% in size
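AlphaScreen read-out: biotin-H3K9 peptide (500 nM) methylation by 20 nM enzyme with 20 uM SAM, 2 h at room temperature after 15 min compound preincubation; anti-monomethyl H3K9 antibody plus donor/acceptor beads, 10 min dark.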
JMJD2E inh – qHTS Assay for Inhibitors of Human Jumonji Domain Containing 2E (JMJD2E). hit rate 1.6% among 230,000. Potency, µM (titrated, usually from 57.1 µM), inactives show at the top dose activity change, negative = inhibition, hits mostly inhibitors. JMJD2E catalytic domain, FDH-coupled NADH fluorescence (FDH is formaldehyde dehydrogenase). AID 2147, 2009; active = well fitted inhibition curve with a large enough effect, not every such curve was filed as active; inconclusive = small, poorly fitted or top-dose-only effect, or another doubt; inactive = no such curve, though single readings can be large or run the other way;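 also: potency is read from the fitted curve at half-maximal effect; 0% = wells with enzyme and -100% = buffer wells without enzyme; nearly all actives have a fitted effect of over 50% in size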
ALDH1A1 inh – qHTS Assay for Inhibitors of Aldehyde Dehydrogenase 1 (ALDH1A1); Aldehyde dehydrogenase 1A1 (Homo sapiens), P00352; Purified ALDH1A1, NADH fluorescence, propionaldehyde substrate; Potency, µM (highest dose often 75.3 µM), for inactives: at the top dose activity, negative = inhibition, actives largely listed as inhibitors; hit rate 7.3% among 220,000; AID 1030, 2008; active = well fitted inhibition curve with a large enough effect, not every such curve was filed as active; inconclusive = small, poorly fitted or top-dose-only effect, or another doubt; inactive = no such curve, though single readings can be large or run the other way;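 also: potency is read from the fitted curve at half-maximal effect; plate controls were no enzyme wells and a reference inhibitor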
Target sequence (P00352 whole entry, looked up): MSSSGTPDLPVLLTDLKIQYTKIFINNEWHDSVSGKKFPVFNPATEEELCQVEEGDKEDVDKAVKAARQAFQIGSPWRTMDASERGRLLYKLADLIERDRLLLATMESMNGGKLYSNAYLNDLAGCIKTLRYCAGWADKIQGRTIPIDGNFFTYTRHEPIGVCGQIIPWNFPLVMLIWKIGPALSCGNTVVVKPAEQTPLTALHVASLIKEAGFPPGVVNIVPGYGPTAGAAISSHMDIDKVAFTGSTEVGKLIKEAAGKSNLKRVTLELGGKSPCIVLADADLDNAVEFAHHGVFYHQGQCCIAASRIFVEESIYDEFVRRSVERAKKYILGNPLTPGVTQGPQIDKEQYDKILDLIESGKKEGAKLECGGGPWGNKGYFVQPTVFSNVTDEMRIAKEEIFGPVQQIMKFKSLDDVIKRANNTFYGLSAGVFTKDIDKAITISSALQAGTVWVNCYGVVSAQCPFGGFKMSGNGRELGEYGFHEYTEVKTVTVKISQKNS
Lamin A splicing – qHTS Assay for Modulators of Lamin A Splicing; HeLa LMNA splicing GFP/RFP minigene ratio, 48 h; Potency, µM (titrated, usually from 46.1 µM), without a hit: at the highest dose ratio change, negative = inhibition, most hits filed as inhibitors; hit rate 0.01% among 200,000; AID 1487, 2009; active = well fitted inhibition curve with a large enough effect in the signal ratio, with a control signal flat, not every such curve was filed as active; inconclusive = small, poorly fitted or top-dose-only effect, or effect the other way, or a change in a side signal; the % refers to the signal ratio; also: potency is read from the fitted curve at half-maximal effect; % is scaled to controls: 0 for no effect and ±100 for the full control effect
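Read-out is the ratio of GFP to DsRed2 object intensity, acquired by 488 nm laser-scanning cytometry on HeLa lamin A-EGFP minigene reporter cells. Compound incubation 48 hrs at 37 °C in Opti-MEM with 2% FBS; DMSO 0.5% final.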
miR-21 act – qHTS Assay for Modulators of miRNAs and/orActivators of miR-21 | Potency, µM (highest dose often 38.3 µM), without a hit: top-dose activity change, positive = activation, hits mostly activators | HeLa miR-21 FLuc reporter, luciferase, 48 h | 340,000 tested, under 10 active;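 also: % of control where 0% means no effect; miR-21 action dims this reporter so a rising signal means less miR-21 action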
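Using DMEM plus 10% FBS, HeLa miR-21-FLuc cells are incubated with test compounds (final up to about 40uM) for 48 hours; firefly luciferase signal is then imaged following reagent-mediated lysis.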
Sfp inh – qHTS Assay for Inhibitors of Bacillus subtilis Sfp phosphopantetheinyl transferase (PPTase). hit rate 3.5% among 310,000. Biochemical Sfp PPTase activity, qHTS. Potency, µM, for inactives: largest response in the series, negative = inhibition, hits mostly inhibitors;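 also: the enzyme is Sfp with the accession as filed and its product quenches rhodamine fluorescence; potency is read from the fitted curve at half-maximal effect; 0% = enzyme reaction without inhibitor and -100% = no enzyme wells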
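Step 1, compound plus 15 nM Sfp-PPTase, 15 min, room temperature. Step 2, add rhodamine-CoA (5 uM) and BHQ-2-YbbR (12.5 uM). Step 3, read 525/598 nm fluorescence at 0 and 30 min.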
Starred values were filed as active, the others as inactive; ! = not active in a repeat; [ ] = another dose, or the depositor's remark. Compounds with a hit are over-represented: about 13% of the library has one in this group of screens. Unless noted, calls follow the shape of the dose curve; as a rule, active = well fitted curve in the direction sought with a large enough effect; inconclusive = small, poorly fitted or top-dose-only effect, or another doubt; inactive = no such curve, though single readings can be large; an effect the other way counts as inactive or inconclusive.

Screening CCn1c(-c2cc(-c3cc(OC)ccc3OC)nc3ccccc23)n[nH]c1=S returned G9a inh 3.55µM*, JMJD2E inh inconclusive, ALDH1A1 inh inconclusive, Lamin A splicing 8.3%, miR-21 act 1.5% and Sfp inh 0.6%.
`COc1ccccc1NCC(=O)N/N=C/c1cccnc1` gave G9a inh 23.4%[59 µM], JMJD2E inh 6.1%, ALDH1A1 inh inconclusive, Lamin A splicing -2.8%, miR-21 act -1.5% and Sfp inh 6.8%.
Screening O=C(CN1CCOc2ccccc21)NCc1ccc(Cl)cc1 returned G9a inh 50.1µM*, JMJD2E inh -0.7%, ALDH1A1 inh -13.8%, Lamin A splicing 0.3%, miR-21 act -16.4% and Sfp inh -8.9%.
`CCSS(=O)(=O)c1cccc2cccnc12` gave G9a inh 0.447µM*, JMJD2E inh 3.16µM*, miR-21 act 19.1% and Sfp inh 20µM*.
Screening COC(CNC(=O)C1CCN(S(=O)(=O)c2ccc3nc4c(c(C(=O)O)c3c2)CC(C)CC4)CC1)OC (stereo not given) returned G9a inh 31.6µM*, miR-21 act 1.8% and Sfp inh 16.8%.
`Cc1nnc(NC(=O)CSc2nccn2-c2ccc(Cl)cc2)s1` gave G9a inh 2.1%[59 µM], Lamin A splicing inconclusive and miR-21 act 2.7%.
`COc1cc(/C=C/C(=O)c2c(O)cc(C)oc2=O)cc(OC)c1O` gave G9a inh 44.7µM*, JMJD2E inh inconclusive, ALDH1A1 inh -2.8%, Lamin A splicing -5.7%, miR-21 act -15.6% and Sfp inh -23.4%.
Cc1oc(-c2ccc(C(=O)NCc3ccc(Cl)cc3)cc2)nc1CS(=O)(=O)c1ccccc1 was read as G9a inh inconclusive and miR-21 act -21.3%.
Screening Clc1ccccc1Cn1cccc1C1=NC(Cc2ccccc2)CO1 (stereo not given) returned G9a inh 47.2%[59 µM] and miR-21 act -9.8%.
CC1=NN(c2ccccc2)C(=O)C1N=Nc1ccc(N)cc1 (stereo not given) was read as G9a inh inconclusive, JMJD2E inh 14.1µM*, ALDH1A1 inh inconclusive, Lamin A splicing inconclusive, miR-21 act -8.6% and Sfp inh -28.3%.
`c1ccc(Nc2ccccn2)nc1` gave G9a inh 0.501µM*, JMJD2E inh -15.1%, Lamin A splicing 5.3%[46 µM], miR-21 act -0.9% and Sfp inh -0.8%.
Screening Cc1ccc2[nH]c(=O)cc(C(=O)OC(C)C)c2c1 returned JMJD2E inh inconclusive, ALDH1A1 inh inconclusive, miR-21 act -7.5% and Sfp inh -3.0%.
For O=C(O)CN1C(=O)/C(=C\c2cccc(OCc3ccccc3)c2)SC1=S the results were G9a inh -3.9%[0.501 µM], miR-21 act -19.1% and Sfp inh 5.9%.
Screening COC(=O)c1cc(N=CC2=C(O)CC(C)(C)CC2=O)cc(C(=O)OC)c1 returned G9a inh 7.0%[59 µM], JMJD2E inh 58.6%, ALDH1A1 inh inconclusive, Lamin A splicing -9.4%, miR-21 act -8.6% and Sfp inh 17.5%.
N#Cc1c(-c2ccco2)nc(NCC2CCCO2)[nH]c1=O (stereo not given) was read as G9a inh 5.9%[12.7 µM], JMJD2E inh 5.3%, ALDH1A1 inh -4.8%, Lamin A splicing 1.9%, miR-21 act 1.3% and Sfp inh 19.5%.
`O=C(Nc1cc(S(=O)(=O)N2CCOCC2)ccc1O)c1ccc(NS(=O)(=O)c2ccc(Cl)s2)cc1` gave G9a inh inconclusive, JMJD2E inh 0.6%, ALDH1A1 inh -13.0%, Lamin A splicing 1.2%, miR-21 act -0.4% and Sfp inh 1.7%.
Screening O=C(CSc1nnnn1-c1ccc2c(c1)OCCO2)OC1CCCCC1 returned G9a inh -28.5%[12.7 µM], JMJD2E inh -7.8%, ALDH1A1 inh 5.01µM*, Lamin A splicing -4.5%, miR-21 act -19.1% and Sfp inh -3.3%.
Screening Cc1ccc(NS(=O)(=O)c2c(C)nc3sc(C)cn3c2=O)c(C)c1 returned G9a inh -9.6%[59 µM] and miR-21 act -2.1%.
`CCN1CCSc2ccc(C(=O)NCc3ccc(OC(C)C)cc3)cc21` gave G9a inh 44.7µM*!, miR-21 act -0.2% and Sfp inh 3.7%.
For CCN(CC)S(=O)(=O)c1ccc2oc(SCC3CN=C(c4ccc(OC)cc4)S3)nc2c1 (stereo not given) the results were G9a inh inconclusive, JMJD2E inh inconclusive, ALDH1A1 inh 22.4µM*, Lamin A splicing inconclusive, miR-21 act -7.7% and Sfp inh -14.2%.
Screening C=CCNC(=O)c1ccc(-c2cccc([N+](=O)[O-])c2)o1 returned G9a inh 0.5%[59 µM], JMJD2E inh -4.2%, ALDH1A1 inh -8.0%, Lamin A splicing 7.4%[46 µM], miR-21 act -56.5% and Sfp inh 18.0%.
Screening O=c1c2oc3nc4c(cc3c2ncn1CCCc1ccccc1)CCCC4 returned JMJD2E inh inconclusive, ALDH1A1 inh 3.98µM*, miR-21 act -18.1% and Sfp inh -11.2%.
Screening O=C(Nc1ccc2c(c1)OCO2)[C@@H]1[C@@H]2C(=O)N(C3CCCCC3)C(=O)[C@@H]2C2c3ccccc3C=CN21 (stereo not given in full) returned G9a inh 10µM*, JMJD2E inh inconclusive, ALDH1A1 inh 11.2µM*, Lamin A splicing -10.6%, miR-21 act -12.4% and Sfp inh -11.7%.
Screening O=C(N/N=C/C1CC2CCC1C2)c1c[nH]c2ccccc12 (stereo not given) returned G9a inh 2.6%, JMJD2E inh 69.4%, ALDH1A1 inh 14.1µM*, Lamin A splicing inconclusive, miR-21 act -34.4% and Sfp inh 2.3%.
CC(C)C(NS(=O)(=O)c1cccc2nsnc12)C(=O)N1CCCCC1 (stereo not given) was read as G9a inh -2.1%, miR-21 act 1.9% and Sfp inh 4.6%.
Screening O=C(CCCSc1nnnn1-c1ccccc1)c1ccc(F)cc1 returned G9a inh 139.2%, JMJD2E inh 6.5%, ALDH1A1 inh 1.26µM*, Lamin A splicing -5.2%, miR-21 act -6.6% and Sfp inh -17.9%.
`N#Cc1cc2c(nc1SCC(=O)O)CCCCC2` gave JMJD2E inh inconclusive, ALDH1A1 inh inconclusive, miR-21 act -3.1% and Sfp inh 16.2%.
